Consider 22 molecules from PubChem BioAssay.

The source made the active and inactive calls.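 How the source made its calls, unless noted: active means mean z-score across replicates of 1.96 or higher in either the MELAS or the Rieske mutant cell line; inactive means the rest.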

Assay [1] in a line: viability loss with induced miR-34 in A549 – imaging, A549 dox-inducible miR-34, nuclei and caspase counts, primary screen (AID 1347080;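 active means compounds whose cell count with miR-34 switched on is under 0.7 times the count with it off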). The conditions noted are these: A549 miR-34 inducible, Hoechst nuclei count, 48 h.
Assay [2] can be described thus: MELAS cybrid and Rieske KO viability enhancers – cell-based, MELAS cybrids, Rieske KO mouse fibroblasts, CellTiter-Glo, primary screen (AID 1508586).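 Further: z relative to plate mean and SD of compound and empty wells.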 To be noted: low glucose. In general terms: ATP-based viability assays read luminescence as a measure of living cells.
Setting [3] is: stronger effect = lower value, cell number ratio, induced over uninduced.
The mark [4] stands for this setting: measured here: relative caspase fold change +Dox/-Dox.
Where [5] appears, read: measured here: total cells with miR-34 induction, stronger effect = lower value.
The mark [6] stands for this setting: measured here: total cells without miR-34 induction.
Setting [7] is: MELAS cybrid survival, CellTiter-Glo 48 h, stronger effect = higher value.
[8] abbreviates: Rieske KO mouse fibroblast survival, CellTiter-Glo 72 h.
Further: test concentration not given here.

As to `C=CC[N+]1(C2C[C@H]3[C@@H]4CC[C@H]5CC(O)C(N6CCOCC6)C[C@]5(C)[C@@H]4CC[C@]3(C)C2OC(C)=O)CCCC1` (some centres not stated), the fold change in assay [1] (setting [3]) is 0.951 (inactive); in assay [1] (setting [4]), 0.974. The cell count in assay [1] (setting [5]) came out at 8100; in assay [1] (setting [6]) it was 8520. Besides, the z-score in assay [2] (setting [7]) was -0.403 (inactive); in assay [2] (setting [8]), 0.424.

As for `CCC(C)C(=O)OC1CC(C)C=C2C=CC(C)C(CCC3CC(O)CC(=O)O3)[C@H]21` (some centres not stated), the results for the fold change in assay [1] (setting [3]) and in assay [1] (setting [4]) were 1.2 (inactive) and 0.613, respectively. Besides, the cell count is 3590 in assay [1] (setting [5]) and 2990 in assay [1] (setting [6]). Also, the z-score in assay [2] (setting [7]) was -0.367 (inactive); in assay [2] (setting [8]) it was -1.71.

Regarding `CC1C[C@H]2[C@@H]3CCC4=CC(=O)C=C[C@]4(C)[C@]3(Cl)C(O)C[C@]2(C)[C@]1(OC(=O)c1ccco1)C(=O)CCl` (some centres not stated), the fold change in assay [1] (setting [3]) was 0.916 (inactive); in assay [1] (setting [4]), 0.877. Besides, the cell count in assay [1] (setting [5]) came out at 4380; in assay [1] (setting [6]) it was 4780. Further, the z-score in assay [2] (setting [7]) is -0.46 (inactive); in assay [2] (setting [8]), -0.518.

In the case of `C[C@]12CCC(=O)C=C1[C@@H]1C[C@@H]1[C@H]1[C@@H]3[C@@H]4C[C@@H]4[C@]4(CCC(=O)O4)[C@@]3(C)CC[C@H]12`, the fold change is 0.956 (inactive) in assay [1] (setting [3]) and 0.848 in assay [1] (setting [4]). Further, the cell count came out at 6880 in assay [1] (setting [5]) and 7200 in assay [1] (setting [6]). Also, the results for the z-score in assay [2] (setting [7]) and in assay [2] (setting [8]) were -0.459 (inactive) and 0.378, respectively.

In the case of `CC(OC1OCCN(Cc2n[nH]c(=O)[nH]2)C1c1ccc(F)cc1)c1cc(C(F)(F)F)cc(C(F)(F)F)c1` (configuration not stated), the values for the fold change in assay [1] (setting [3]) and in assay [1] (setting [4]) were 0.911 (inactive) and 3.19, respectively. Also, the values for the cell count in assay [1] (setting [5]) and in assay [1] (setting [6]) were 7240 and 7950, respectively. Moreover, the z-score in assay [2] (setting [7]) was 1.33 (inactive); in assay [2] (setting [8]) it was -2.44.

Regarding `COc1ccnc2[nH]cc(C(=O)C(=O)N3CCN(C(=O)c4ccccc4)CC3C)c12` (configuration not stated), the fold change in assay [1] (setting [3]) was 0.955 (inactive); in assay [1] (setting [4]), 0.698. Moreover, the cell count in assay [1] (setting [5]) worked out at 9920; in assay [1] (setting [6]), 10400. For the same molecule, the figures for the z-score in assay [2] (setting [7]) and in assay [2] (setting [8]) were -0.419 (inactive) and 0.811, respectively.

Turning to `CC1(C)CCC(c2ccc(Cl)cc2)=C(CN2CCN(c3ccc(C(=O)NS(=O)(=O)c4ccc(NC(CCN5CCOCC5)CSc5ccccc5)c(S(=O)(=O)C(F)(F)F)c4)cc3)CC2)C1` (configuration not stated), the fold change in assay [1] (setting [3]) is 1.03 (inactive); in assay [1] (setting [4]), 0.848. The values for the cell count in assay [1] (setting [5]) and in assay [1] (setting [6]) were 4260 and 4140, respectively. Also, the z-score in assay [2] (setting [7]) was 0.179 (inactive); in assay [2] (setting [8]), -2.71.

`CCOC(=O)O[C@@]1(C(=O)OCCl)CC[C@H]2[C@@H]3CCC4=CC(=O)C=C[C@]4(C)[C@@H]3C(O)C[C@@]21C` (some centres not stated): the fold change in assay [1] (setting [3]) was 0.859 (inactive); in assay [1] (setting [4]), 1.25. For the same molecule, the figures for the cell count in assay [1] (setting [5]) and in assay [1] (setting [6]) were 5320 and 6190, respectively. For the same molecule, the figures for the z-score in assay [2] (setting [7]) and in assay [2] (setting [8]) were -0.313 (inactive) and -0.191, respectively.

For `COC1CC2CCC(C)[C@](O)(O2)C(=O)C(=O)N2CCCC[C@H]2C(=O)OC(C(C)CC2CCC(n3cnnn3)C(OC)C2)CC(=O)C(C)C=C(C)C(O)C(OC)C(=O)C(C)CC(C)C=CC=CC=C1C` (some centres not stated), the fold change was 1.13 (inactive) in assay [1] (setting [3]) and 0.353 in assay [1] (setting [4]). Also, the cell count is 5100 in assay [1] (setting [5]) and 4500 in assay [1] (setting [6]). Further, the z-score was 3.99 (active) in assay [2] (setting [7]) and 2.04 in assay [2] (setting [8]).

On to `O=C(c1ccc(C=Cc2n[nH]c3ccccc23)cc1)N1CCNCC1`, for which the fold change in assay [1] (setting [3]) was 0.879 (inactive); in assay [1] (setting [4]), 0.981. The figures for the cell count in assay [1] (setting [5]) and in assay [1] (setting [6]) were 2420 and 2750, respectively. In addition, the z-score in assay [2] (setting [7]) was 0.658 (inactive); in assay [2] (setting [8]), -1.76.

On to `C[C@@]12C(=O)N(c3ccc(C(=O)Nc4cccc5cccnc45)cc3)C(=O)[C@@H]1C1C=CC2C1` (some centres not stated), for which the fold change is 1.75 (inactive) in assay [1] (setting [3]) and 0.793 in assay [1] (setting [4]). For the same molecule, the cell count came to 7280 in assay [1] (setting [5]) and 4160 in assay [1] (setting [6]). Besides, the z-score in assay [2] (setting [7]) is 0.0501 (inactive); in assay [2] (setting [8]), -0.119.

On to `CCCC(=O)Nc1cccc(NC(=O)c2ccccc2Br)c1`, for which the fold change in assay [1] (setting [3]) is 0.957 (inactive); in assay [1] (setting [4]), 0.928. Moreover, the values for the cell count in assay [1] (setting [5]) and in assay [1] (setting [6]) were 7570 and 7910, respectively. Also, the z-score in assay [2] (setting [7]) is -0.112 (inactive); in assay [2] (setting [8]), -0.0371.

Regarding `O=C1O[C@H](C(O)CO)C(O)C1O` (some centres not stated), the fold change in assay [1] (setting [3]) was 0.859 (inactive); in assay [1] (setting [4]), 0.731. Moreover, the cell count is 8460 in assay [1] (setting [5]) and 9850 in assay [1] (setting [6]). Also, the z-score in assay [2] (setting [7]) is -0.207 (inactive); in assay [2] (setting [8]), -0.154.

For `Cc1c(C(=O)Nc2ccc(N3CC(C)OC(C)C3)nc2)cccc1-c1ccc(OC(F)(F)F)cc1` (configuration not stated), the fold change is 0.962 (inactive) in assay [1] (setting [3]) and 0.609 in assay [1] (setting [4]). For the same molecule, the cell count was 6270 in assay [1] (setting [5]) and 6520 in assay [1] (setting [6]). Further, the z-score in assay [2] (setting [7]) was -0.33 (inactive); in assay [2] (setting [8]) it was 0.503.

On to `CCOC(=O)c1ccc(NC2CCCCC2)c(N)c1`, for which the fold change in assay [1] (setting [3]) is 0.937 (inactive); in assay [1] (setting [4]), 0.358. Moreover, the figures for the cell count in assay [1] (setting [5]) and in assay [1] (setting [6]) were 7670 and 8180, respectively. In addition, the z-score in assay [2] (setting [7]) was -0.371 (inactive); in assay [2] (setting [8]), 0.61.

Take `O=[N+]([O-])c1cn2c(n1)OCC(OCc1ccc(OC(F)(F)F)cc1)C2` (configuration not stated): the fold change in assay [1] (setting [3]) was 0.949 (inactive); in assay [1] (setting [4]) it was 0.871. Also, the cell count in assay [1] (setting [5]) is 6600; in assay [1] (setting [6]), 6960. Further, the results for the z-score in assay [2] (setting [7]) and in assay [2] (setting [8]) were -0.338 (inactive) and 0.787, respectively.

Regarding `CC(C)(C)NC(=O)C1CC[C@H]2[C@@H]3CC[C@H]4NC(=O)C=C[C@]4(C)[C@@H]3CC[C@]12C` (some centres not stated), the fold change in assay [1] (setting [3]) is 1.03 (inactive); in assay [1] (setting [4]), 1.3. Moreover, the cell count is 8400 in assay [1] (setting [5]) and 8170 in assay [1] (setting [6]). For the same molecule, the z-score in assay [2] (setting [7]) was -0.417 (inactive); in assay [2] (setting [8]), 0.72.

On to `CNC(=O)c1ccccc1Sc1ccc2c(C=Cc3ccccn3)n[nH]c2c1`, for which the fold change was 0.918 (inactive) in assay [1] (setting [3]) and 0.851 in assay [1] (setting [4]). In addition, the cell count in assay [1] (setting [5]) amounted to 2240; in assay [1] (setting [6]) it was 2440. For the same molecule, the z-score in assay [2] (setting [7]) is 1.15 (inactive); in assay [2] (setting [8]), -0.442.

`CN1CCN(S(=O)(=O)c2ccc(-c3cnc(N)c(C(=O)Nc4cccnc4)n3)cc2)CC1`: the fold change is 0.893 (inactive) in assay [1] (setting [3]) and 0.445 in assay [1] (setting [4]). Further, the cell count in assay [1] (setting [5]) is 2390; in assay [1] (setting [6]), 2680. Also, the z-score in assay [2] (setting [7]) is 0.891 (inactive); in assay [2] (setting [8]), -1.29.

On to `COc1cc(C(C)=O)ccc1O`, for which the fold change in assay [1] (setting [3]) is 0.901 (inactive); in assay [1] (setting [4]), 0.815. In addition, the cell count was found to be 7660 in assay [1] (setting [5]) and 8500 in assay [1] (setting [6]). The z-score was -0.427 (inactive) in assay [2] (setting [7]) and -0.0762 in assay [2] (setting [8]).

Turning to `C[C@@H]1C(=O)O[C@H]2CC34[C@H]5C[C@@H](C(C)(C)C)C36C(OC(=O)[C@H]6O)O[C@@]4(C(=O)O5)[C@]21O` (some centres not stated), the fold change in assay [1] (setting [3]) is 0.955 (inactive); in assay [1] (setting [4]), 1.23. Also, the cell count in assay [1] (setting [5]) stood at 7970; in assay [1] (setting [6]) it was 8340. Besides, the z-score in assay [2] (setting [7]) is -0.0435 (inactive); in assay [2] (setting [8]), 0.0455.

Turning to `CC(C)N(CCC(c1ccccc1)c1cc(CO)ccc1O)C(C)C` (configuration not stated), the results for the fold change in assay [1] (setting [3]) and in assay [1] (setting [4]) were 0.934 (inactive) and 1.04, respectively. The values for the cell count in assay [1] (setting [5]) and in assay [1] (setting [6]) were 9810 and 10500, respectively. For the same molecule, the z-score in assay [2] (setting [7]) was -0.366 (inactive); in assay [2] (setting [8]), 0.299.
